From PubChem BioAssay AID1220 (Sanford-Burnham Center for Chemical Genomics, 2008)
In all, about 190,000 compounds went through this assay and about 1,300 (0.68%) were called active. Cut-off read from the data, not from the text of the source: active = inhibition above about 50%; inactive = the rest. The list comes from a sample in which actives are over-represented; it also holds similar structures and randomly drawn compounds.

The compounds below were run against Mannose-6-phosphate isomerase (Homo sapiens) (UniProt P34949) (assay: human PMI inhibitors, high substrate, primary screen, biochemical, fluorescence intensity, high mannose 6-phosphate (AID 1220)). Details: recombinant PMI enzyme, coupled fluorescence intensity; at 20 µM; active compounds read high.
Mannose-6-phosphate isomerase (Homo sapiens), sequence (P34949 whole entry, looked up): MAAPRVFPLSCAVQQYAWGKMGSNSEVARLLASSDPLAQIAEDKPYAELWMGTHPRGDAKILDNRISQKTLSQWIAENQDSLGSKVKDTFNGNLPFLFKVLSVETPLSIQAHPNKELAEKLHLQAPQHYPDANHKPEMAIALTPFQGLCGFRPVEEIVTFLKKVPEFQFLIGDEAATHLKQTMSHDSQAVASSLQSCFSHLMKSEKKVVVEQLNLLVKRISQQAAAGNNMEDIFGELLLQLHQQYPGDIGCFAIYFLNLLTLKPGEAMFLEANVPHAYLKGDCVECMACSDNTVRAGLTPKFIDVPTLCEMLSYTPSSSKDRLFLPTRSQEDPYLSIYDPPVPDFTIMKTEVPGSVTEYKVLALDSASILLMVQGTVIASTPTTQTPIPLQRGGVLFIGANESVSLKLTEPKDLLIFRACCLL
For `Cc1cc2nnc(SC3CCCCN(C(=O)c4ccc(F)cc4)C3=O)n2c2ccccc12` (stereo not given), the inhibition was 3% (inactive). In the case of `Cc1nc2ccc(NC(=O)c3ccc(S(=O)(=O)N4CCOCC4)cc3)cc2s1`, the inhibition is reported as -2.3% (inactive). In the case of `CCOc1ccc(C(=O)N[C@H](C(=O)Nc2ccc(OC)c(S(=O)(=O)N3CCOCC3)c2)C(C)C)cc1`, the inhibition is reported as 10.3% (inactive). For `O=C(CCNc1ccc(Br)cc1)c1cccc([N+](=O)[O-])c1`, the inhibition was 40.5% (inactive). In the case of `COc1cccc(CC2(CO)CCN(Cc3ccc4cccc(F)c4n3)CC2)c1`, the inhibition is reported as 13.1% (inactive). For `Cc1cc(N2CCN(C)CC2)nc2ccc(NC(=S)N3CCCCCC3)cc12`, the inhibition was 24.8% (inactive). With `O=C(c1cnc2n(c1=O)CCS2)N(c1ccccc1)C1CCCCC1` the inhibition was -10.4% (inactive). For `Cc1cc(C=NCCO)c(C)n1-c1cc(Cl)ccc1Cl`, the inhibition was 1.2% (inactive). With `Cc1ccc2c(c1)NC(C(C)(C)C)CO2` (stereo not given) the inhibition was -5.8% (inactive). In the case of `CCOc1cc(CNCc2ccccn2)cc(Cl)c1OC`, the inhibition is reported as -0.7% (inactive). In the case of `Oc1c(Cl)cc(Cl)cc1C=Nc1ccc2c(c1)OCCO2`, the inhibition is reported as 25% (inactive). For `CC1CCCCN1CCNC(=O)Cn1nc(-c2ccccc2)ccc1=O` (stereo not given), the inhibition was -4.4% (inactive). In the case of `Nc1c(S(=O)(=O)c2ccccc2)c2nc3ccccc3nc2n1C1CC1`, the inhibition is reported as 0.4% (inactive). For `CCCC(=O)Nc1cc(Cl)ccc1C`, the inhibition was -0.2% (inactive). `Nc1ccc(CCS(N)(=O)=O)cc1` was tested, and the inhibition was -2.1% (inactive). `COc1cc(C(=O)O/N=C2\C=CC(=O)C=C2C)cc(OC)c1OC` was tested, and the inhibition was 64.7% (active). For `Cc1ccc(O)c(N=Cc2cccs2)c1`, the inhibition was 65.7% (active). For `CCOC(=O)c1c(-c2ccccc2)csc1NC(=S)N(CC)CC`, the inhibition was 14.7% (inactive). In the case of `CCOC(=O)N1CCC(c2nc(C)sc2C(=O)O)CC1`, the inhibition is reported as 1.2% (inactive). With `Cc1c(N=CC=Nc2c(C)n(C)n(-c3ccccc3)c2=O)c(=O)n(-c2ccccc2)n1C` the inhibition was -5.1% (inactive). `Cc1nc2c([N+](=O)[O-])c(C)c(C)cc2[nH]1` was tested, and the inhibition was 4.2% (inactive). `CN(C)c1c([N+](=O)[O-])cc2[nH]c(=O)[nH]c2c1[N+](=O)[O-]` was tested, and the inhibition was 9.6% (inactive). For `CC(=O)NNc1cc(N2CCOCC2)nc(N2CCOCC2)n1`, the inhibition was 11.3% (inactive). With `O=C(NCc1cccnc1)c1ccc(COc2cccc3ccccc23)o1` the inhibition was 53.2% (active). With `CCn1c(C)c(C(C)=O)c(N2CCN(c3ccc(F)cc3)CC2)nc1=S` the inhibition was -6.4% (inactive). `CC(=O)Nc1cc(C(=O)N2CCCC2)ccc1S(=O)(=O)c1ccc(Cl)cc1` was tested, and the inhibition was 2.8% (inactive). In the case of `COc1ccc(N=Cc2c(O)[nH]c3ccccc23)cc1`, the inhibition is reported as 1.9% (inactive). With `CCNc1nc2[nH]c(=O)c3c(c2s1)OC(N)=C(C#N)C3c1ccc(C)cc1` (stereo not given) the inhibition was 62.6% (active). With `CCOC(=O)Cc1csc(NC(=O)c2cc(=O)c3ccccc3o2)n1` the inhibition was -6.1% (inactive). In the case of `CC(=O)NC1(C2CCCCC2=O)CCCCC1` (stereo not given), the inhibition is reported as 4.2% (inactive). In the case of `CC1(CC(=O)N/N=C/c2ccc(OCc3ccc(Cl)cc3Cl)cc2)OCCCO1`, the inhibition is reported as 10.6% (inactive). For `COc1ccc(CCC(=O)NNC(=S)NCc2ccc(F)cc2)cc1`, the inhibition was 1.2% (inactive). In the case of `CC(=O)C1=C(C)OC(N)=C(C#N)C1c1ccncc1` (stereo not given), the inhibition is reported as -5.8% (inactive). With `CCOc1ccc(N/C(C)=C\C(=O)c2ccc3c(c2)OCCO3)cc1` the inhibition was 61.4% (active). In the case of `O=C1C=C(Nc2cccc(O)c2)CC(c2ccco2)C1` (stereo not given), the inhibition is reported as 12% (inactive). `CC(=O)c1cccc(NC(=O)CN2C(=S)NC(C)(C)CC2C)c1` (stereo not given) was tested, and the inhibition was -1.5% (inactive). In the case of `Cn1c(CN2CCCCC2)nc2cc(NC(=O)c3ccc(F)cc3)ccc21`, the inhibition is reported as 10.4% (inactive). In the case of `CN1C(=O)CC(N2CCC(C(N)=O)CC2)C1=O` (stereo not given), the inhibition is reported as -4% (inactive). With `CCOc1cccc(N(C(=O)C2COc3ccccc3O2)C(C(=O)NC2CCCCC2)c2ccc(O)cc2)c1` (stereo not given) the inhibition was -4.1% (inactive). With `CSc1ccc(/C=N/NC(=O)CNc2cccc3ccccc23)cc1` the inhibition was 17.1% (inactive). For `COCC(C)NC(C(=O)Nc1ccc(C)c(Cl)c1)c1ccccc1` (stereo not given), the inhibition was 1.8% (inactive). For `c1csc(C2Nc3cccc4cccc(c34)N2)c1`, the inhibition was 11.7% (inactive). With `CC(=O)Nc1ccc(S(=O)(=O)N=S(C)(C)=O)cc1` the inhibition was 15.7% (inactive). With `CCOc1ccccc1-c1nc(-c2ccc(NC(=O)Cc3ccc(OC)cc3)cc2)no1` the inhibition was -5.8% (inactive). With `O=C(CCCCCn1c(=O)[nH]c2ccccc2c1=O)N1CCN(Cc2ccc3c(c2)OCO3)CC1` the inhibition was -4% (inactive). In the case of `CCN1C(=O)/C(=C/C=C2\C=CN(CC)c3ccccc32)SC1=S`, the inhibition is reported as 64.1% (active). In the case of `CCn1c2ccccc2c2cc(NC(=O)CCCN3C(=O)CCC3=O)ccc21`, the inhibition is reported as -9.6% (inactive). In the case of `CCC(=O)N1c2ccccc2NC2=C(C(=O)CCC2)C1c1ccc(N(C)C)cc1` (stereo not given), the inhibition is reported as 16.3% (inactive). With `COc1ccc(NC(=S)Nc2ccc3snnc3c2)cc1` the inhibition was 54.2% (active). With `CCOC(=O)c1c(C)[nH]c2cc(Br)c(O)cc12` the inhibition was 2.1% (inactive). `Cc1csc(/C(C#N)=N/O)n1` was tested, and the inhibition was 8.3% (inactive). For `CC(=O)N1CCN(C(=S)c2cccc([N+](=O)[O-])c2)CC1`, the inhibition was -0.6% (inactive). In the case of `O=C(Nc1ccccc1)C1=C[C@@H](c2ccc(Br)cc2)C[C@@H](OCCCCO)O1`, the inhibition is reported as 12.2% (inactive). With `COCc1cc(C)[nH]c(=O)c1C#N` the inhibition was -5.6% (inactive). For `CCC1CCCCN1C(=S)Nc1cccc(S(=O)(=O)N(C)C)c1` (stereo not given), the inhibition was -6.4% (inactive). `CCNC(=O)CC1C(=O)N(CC)C(=S)N1NC(=O)c1cccnc1` (stereo not given) was tested, and the inhibition was -4.7% (inactive). With `CSc1cccc(NC(=S)N(CCCN2CCCC(C)C2)Cc2cccs2)c1` (stereo not given) the inhibition was 4.6% (inactive). With `COCCOc1ccc(C(F)(F)F)cc1N` the inhibition was 8.3% (inactive). `O=[N+]([O-])c1ccc(O)c(C=Nc2cccc3ncccc23)c1` was tested, and the inhibition was 52.5% (active). For `O=C1/C(=C/c2ccco2)Cc2ccccc21`, the inhibition was 16% (inactive). `CCN(C(=O)COC(=O)c1ccc2[nH]c3c(c2c1)CCCC3)C1CCS(=O)(=O)C1` (stereo not given) was tested, and the inhibition was -6% (inactive). `CCOC(=O)c1c(-c2ccc(C)s2)csc1NC(=O)c1ccco1` was tested, and the inhibition was 3.5% (inactive). With `CCCC(=O)NC(c1cccs1)c1cc(Cl)c2cccnc2c1O` (stereo not given) the inhibition was 38.8% (inactive). `Cc1ccc(S(=O)(=O)Cc2ccc(C(=O)N3CCc4ccccc4C3)o2)cc1` was tested, and the inhibition was -0.7% (inactive). In the case of `Cc1ccc(OCCN(C)C(=O)CC2C(=O)NCCN2CC(C)(C)C)cc1` (stereo not given), the inhibition is reported as 41.2% (inactive). `CCOC(=O)c1c(C)oc2c1c(C(c1cccnc1)N1CCOCC1)c(O)c1ccccc12` (stereo not given) was tested, and the inhibition was 58% (active). In the case of `Cc1cc(N2CCN(C)CC2)nc2ccc(NC(=S)N3CCCCC3)cc12`, the inhibition is reported as 53.5% (active). With `O=C(CCNC(=O)Cn1ccc2ccccc2c1=O)NCCCN1CCN(c2ccc(F)cc2)CC1` the inhibition was -5.7% (inactive). With `CCOc1ccc(C(=O)NCC(=O)Nc2ccc(N3CCOCC3)cc2)cc1OCC` the inhibition was 3.6% (inactive). `Clc1cccc(-c2ccc(C=Nc3ccc(N4CCOCC4)cc3)o2)c1Cl` was tested, and the inhibition was 63.9% (active). `Cc1ccc(O)c(CNc2ccccn2)c1` was tested, and the inhibition was -7.2% (inactive). `CCOc1cc(N2CCOCC2)c(OCC)cc1NC(=O)Cc1ccc(OC)c(OC)c1` was tested, and the inhibition was 53.1% (active). `COc1ccc(NC(=O)c2onc(C)c2Cl)cc1OC` was tested, and the inhibition was -15% (inactive). `CC1=NC(C)(C)Cc2ccccc21` was tested, and the inhibition was 11% (inactive). `CCOc1cc(NC(=S)NCCCN2CCOCC2)c(OCC)cc1NC(=O)c1ccccc1C` was tested, and the inhibition was 47.3% (inactive). For `O=C(Oc1ccc2ccc(O)cc2c1)C1CCCCC1`, the inhibition was 55% (active). For `COc1ccc(/C=N/NC(=O)Cn2c(Cc3ccc(OC)c(OC)c3)nc3ccccc32)cc1OC`, the inhibition was 5.5% (inactive). For `Cc1ccc(C)c(C(=O)COc2ccc(C)nc2[N+](=O)[O-])c1`, the inhibition was 18.4% (inactive). `CCOc1ccc(N(CC(=O)N/N=C/c2cccnc2)S(C)(=O)=O)cc1` was tested, and the inhibition was -3.8% (inactive). In the case of `CC1=CC(C)(C)Nc2ccc(C)cc21`, the inhibition is reported as 40.8% (inactive). In the case of `C=CCc1cc(/C=C2/NC(=S)NC2=O)cc(OC)c1O`, the inhibition is reported as 15.3% (inactive). For `CCCNC(=S)Nc1ccc2nc(-c3ccccn3)c(-c3ccccn3)nc2c1`, the inhibition was -9.4% (inactive). `C=CCn1c(O)c(CN2CCOCC2)c(C)c(C#N)c1=O` was tested, and the inhibition was 56.6% (active). In the case of `Cc1cccc(OCCOCCN2CCNCC2)c1C`, the inhibition is reported as -5% (inactive). In the case of `Oc1ccc(/C=N/N=C/c2ccc(O)cc2)cc1`, the inhibition is reported as -2.8% (inactive). For `COc1ccc(C2CCCN2C(=S)Nc2ccc(C)cc2Cl)cc1OC` (stereo not given), the inhibition was 2.1% (inactive). With `CC(C)CC1(C)NC(=O)N(CC(=O)NC(=O)Nc2ccc3c(c2)OCCO3)C1=O` (stereo not given) the inhibition was 7% (inactive). With `C(=N\Nc1nc(N2CCCCCC2)nc(N2CCCCCC2)n1)/c1ccccc1` the inhibition was 23.1% (inactive). In the case of `CC1(C)CC2CC(C)(CN2CC(=O)C(C#N)c2ccccc2)C1` (stereo not given), the inhibition is reported as -41% (inactive). With `COc1ccc(C=C2C(=O)c3ccccc3C2=O)cc1O` the inhibition was 60.8% (active). In the case of `Cc1sc(NC(=O)CCCC(=O)O)c(C(N)=O)c1-c1ccccc1`, the inhibition is reported as -5.5% (inactive). For `CC(C)(C)NC(=O)NC(=O)CN1CCN(c2ccc(O)cc2)CC1`, the inhibition was 62.6% (active). `Cc1cc(Cl)ccc1OCCCC(=O)N1CCCCC1` was tested, and the inhibition was -5.5% (inactive). `NC(=O)c1cccc(N=Cc2cc(Cl)cc(Cl)c2O)c1` was tested, and the inhibition was 55.3% (active). In the case of `COc1ccc2nc3ccccc3nc2c1NC(=O)c1ccc(Cl)cc1`, the inhibition is reported as 23% (inactive). `O=C(Cc1ccc(Cl)c(Cl)c1)Nc1cccc2ncccc12` was tested, and the inhibition was 8.6% (inactive). In the case of `COc1ccccc1Nc1ccc(N)cc1`, the inhibition is reported as 23.2% (inactive). For `CCC(C)C(NC(=O)c1ccc(Cl)cc1Cl)C(=O)O` (stereo not given), the inhibition was 1.7% (inactive). `CCOC(=O)c1c(C)c(C(=O)NCc2cccnc2)c(C)n1CC` was tested, and the inhibition was 108% (active). In the case of `COc1cccc(C(=O)Nc2cccc(-c3ccc4nncn4n3)c2)c1OC`, the inhibition is reported as -2.3% (inactive).
